Results published in PubChem BioAssay (NCATS).
Records with an inconclusive call do not appear. A call without a number means that no potency is given here. Calls of active or inactive are those of the source. Calls follow the shape of the dose curve; as a rule, active = well fitted inhibition curve with a large enough effect; inconclusive = small, poorly fitted or top-dose-only effect; inactive = flat fitted curve, though single readings scatter.

Tests used:
Test in all cases: qHTS profiling for inhibitors of Plasmodium falciparum proliferation (AID 504749); also: nearly all actives have a fitted effect of over 60% in size
Details in all cases: P. falciparum in erythrocytes, SYBR Green DNA, 72 h; series mostly up to 28.7 µM
CP250 = test system: CP250
Procedure, shortened: (§1)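 Three-day growth assay of blood-stage parasites in erythrocytes (0.3% parasitemia, 2.5% hematocrit) at 37 C, 5% CO2, quantified by SYBR Green DNA staining after overnight detergent lysis.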

CP252 = test system: CP252
Procedure, shortened: as §1

CP256 = test system: CP256
Procedure, shortened: as §1

CP260 = test system: CP260
Procedure, shortened: as §1

CP262 = test system: CP262
Procedure, shortened: as §1

CP265 = test system: CP265
Procedure, shortened: as §1

CP268 = test system: CP268
Procedure, shortened: as §1

CP269 = test system: CP269
Procedure, shortened: as §1

CP286 = test system: CP286
Procedure, shortened: as §1

CP291 = test system: CP291
Procedure, shortened: as §1

CP305 = test system: CP305
Procedure, shortened: as §1

CP315 = test system: CP315
Procedure, shortened: as §1

CP335 = test system: CP335
Procedure, shortened: as §1

DFO2036 = test system: DFO2036
Procedure, shortened: as §1

DIV14 = test system: DIV14
Procedure, shortened: as §1

DIV17 = test system: DIV17
Procedure, shortened: as §1

CP297 = test system: CP297
Procedure, shortened: as §1

CP325 = test system: CP325
Procedure, shortened: as §1

CP329 = test system: CP329
Procedure, shortened: as §1

CP266 = test system: CP266
Procedure, shortened: as §1
Potency is read from the fitted curve at half-maximal effect.

Compound	Potency (CP250)	Potency (CP252)	Potency (CP256)	Potency (CP260)	Potency (CP262)	Potency (CP265)	Potency (CP268)	Potency (CP269)	Potency (CP286)	Potency (CP291)	Potency (CP305)	Potency (CP315)	Potency (CP335)	Potency (DFO2036)	Potency (DIV14)	Potency (DIV17)	Potency (CP297)	Potency (CP325)	Potency (CP329)	Potency (CP266)
CCC(=O)c1ccc2c(c1)N(CCCN1CCN(CCO)CC1)c1ccccc1S2	8.91 µM (active)	11.2 µM (active)	7.08 µM (active)	10 µM (active)	6.75 µM (active)	8.91 µM (active)	12 µM (active)	9.53 µM (active)	4.47 µM (active)	15.1 µM (active)	10.7 µM (active)	9.53 µM (active)	6.01 µM (active)	8.91 µM (active)	9.53 µM (active)	13.5 µM (active)	–	–	–	–
COc1cc(NCCCC(C)N)c2ncccc2c1 (configuration not stated)	5.62 µM (active)	11.2 µM (active)	4.47 µM (active)	8.91 µM (active)	6.75 µM (active)	8.91 µM (active)	6.75 µM (active)	7.57 µM (active)	1.41 µM (active)	–	6.75 µM (active)	–	6.75 µM (active)	11.2 µM (active)	2.13 µM (active)	1.35 µM (active)	8.49 µM (active)	7.57 µM (active)	–	–
CCC(O)c1ccccc1 (configuration not stated)	inactive	inactive	inactive	inactive	inactive	inactive	inactive	inactive	inactive	inactive	inactive	inactive	–	inactive	inactive	inactive	inactive	inactive	inactive	–
FC(F)(F)COCC(F)(F)F	inactive	inactive	inactive	inactive	inactive	inactive	inactive	inactive	inactive	inactive	inactive	inactive	inactive	inactive	inactive	inactive	inactive	inactive	inactive	–
CSCCC(N)C(=O)O (configuration not stated)	inactive	inactive	inactive	inactive	inactive	inactive	–	inactive	inactive	–	inactive	–	inactive	inactive	inactive	inactive	inactive	inactive	inactive	inactive
NC(=O)CC[C@@H]1NC(=O)[C@H](Cc2ccccc2)NC(=O)[C@H](Cc2ccc(O)cc2)NC(=O)[C@@H](N)CSSC[C@@H](C(=O)N2CCC[C@H]2C(=O)N[C@@H](CCCN=C(N)N)C(=O)NCC(N)=O)NC(=O)[C@H](CC(N)=O)NC1=O	inactive	inactive	inactive	2.24 µM (active)	inactive	–	inactive	inactive	inactive	inactive	inactive	inactive	–	–	inactive	–	inactive	inactive	inactive	inactive
[O]=[Bi][O][Bi]=[O]	inactive	inactive	inactive	inactive	inactive	inactive	inactive	inactive	inactive	inactive	inactive	inactive	inactive	inactive	inactive	inactive	inactive	inactive	inactive	–
COc1ccc(C(=O)CCC(=O)O)c2ccccc12	inactive	inactive	inactive	inactive	inactive	inactive	inactive	inactive	inactive	inactive	inactive	inactive	inactive	inactive	inactive	inactive	inactive	inactive	inactive	–
O=P(O)(O)OC[C@H](O)CO	inactive	inactive	inactive	inactive	inactive	inactive	inactive	inactive	inactive	inactive	inactive	inactive	inactive	inactive	inactive	inactive	inactive	inactive	inactive	–
CC(C)(Oc1ccc(C2CCCc3ccccc32)cc1)C(=O)O (configuration not stated)	inactive	inactive	inactive	inactive	inactive	inactive	inactive	inactive	inactive	inactive	inactive	inactive	inactive	inactive	inactive	inactive	inactive	inactive	inactive	–
COc1ccc2c(=O)c(C)c(-c3ccccc3)oc2c1CN(C)C	inactive	inactive	inactive	inactive	inactive	inactive	–	inactive	–	–	inactive	inactive	–	–	–	–	inactive	inactive	–	inactive
CC(=O)[O][Al][O]C(C)=O	inactive	inactive	inactive	inactive	inactive	inactive	–	–	inactive	–	–	inactive	inactive	inactive	–	–	–	–	–	inactive
O=C1[O][Bi][O]c2ccccc21	inactive	inactive	inactive	inactive	inactive	inactive	inactive	inactive	inactive	inactive	inactive	inactive	–	inactive	inactive	inactive	inactive	inactive	inactive	–
O=C(O)[C@H]1C(=CCO)O[C@H]2CC(=O)N12	inactive	inactive	inactive	inactive	inactive	inactive	inactive	inactive	inactive	inactive	inactive	inactive	inactive	inactive	inactive	inactive	inactive	inactive	inactive	–
N=C(N)c1ccc(/C=C/c2ccc(C(=N)N)cc2O)cc1	11.2 µM (active)	15.8 µM (active)	0.447 µM (active)	11.2 µM (active)	1.35 µM (active)	11.2 µM (active)	9.53 µM (active)	6.75 µM (active)	4.47 µM (active)	6.75 µM (active)	6.01 µM (active)	6.01 µM (active)	–	1.12 µM (active)	6.75 µM (active)	6.01 µM (active)	5.36 µM (active)	3.38 µM (active)	2.13 µM (active)	–
CC(C)=CCC/C(C)=C/C=C/C(C)=C/C=C/C(C)=C/C=C/C=C(C)/C=C/C=C(C)/C=C/C=C(\C)CCC=C(C)C	inactive	inactive	inactive	inactive	inactive	inactive	inactive	inactive	inactive	inactive	inactive	inactive	inactive	inactive	–	inactive	inactive	inactive	inactive	–
CN(C)CCCSc1ccccc1NC(=O)/C=C/c1ccccc1	inactive	inactive	inactive	inactive	inactive	inactive	–	inactive	inactive	inactive	inactive	inactive	inactive	inactive	–	–	–	inactive	inactive	inactive
OCCOCCOCCO	inactive	inactive	inactive	inactive	inactive	inactive	–	–	inactive	–	–	–	inactive	inactive	–	–	–	–	–	–
c1ccc2c(c1)Sc1ccccc1N2CCN1CCCC1	11.2 µM (active)	11.2 µM (active)	10 µM (active)	7.94 µM (active)	inactive	11.2 µM (active)	9.53 µM (active)	15.1 µM (active)	10 µM (active)	13.5 µM (active)	15.1 µM (active)	12 µM (active)	9.53 µM (active)	10 µM (active)	6.01 µM (active)	6.75 µM (active)	12 µM (active)	15.1 µM (active)	15.1 µM (active)	–
CC(C)C1=CC2=CC[C@@H]3[C@](C)(CCC[C@@]3(C)C(=O)O)[C@H]2CC1	inactive	inactive	inactive	inactive	inactive	inactive	–	–	inactive	–	–	–	inactive	inactive	–	–	–	–	–	–
CC(C)OC(=O)Nc1ccc2nc(-c3cscn3)[nH]c2c1	inactive	inactive	inactive	inactive	inactive	inactive	inactive	–	inactive	–	inactive	inactive	inactive	inactive	inactive	–	–	inactive	inactive	–
O=C(OCc1ccccc1)c1cccnc1	inactive	inactive	–	–	inactive	inactive	inactive	inactive	–	inactive	inactive	inactive	inactive	inactive	–	inactive	inactive	inactive	inactive	inactive
O=C(c1cc2ccccc2o1)N1CCN(Cc2ccccc2)CC1	–	–	10 µM (active)	–	–	8.91 µM (active)	–	–	–	–	inactive	inactive	–	–	–	–	–	–	–	inactive
O=C(Nc1ccc(O)cc1)c1ccccc1O	inactive	inactive	–	inactive	inactive	–	inactive	inactive	inactive	inactive	inactive	inactive	–	inactive	inactive	inactive	inactive	inactive	inactive	inactive
N#Cc1ccc2c(c1)N(CCCN1CCC(O)CC1)c1ccccc1S2	–	inactive	–	11.2 µM (active)	inactive	–	–	–	–	–	–	inactive	–	–	8.49 µM (active)	9.53 µM (active)	inactive	–	–	inactive
CS(=O)(=O)c1ccc([C@@H](O)[C@@H](COC(=O)CN)NC(=O)C(Cl)Cl)cc1	inactive	–	–	–	inactive	–	–	–	–	–	–	–	–	–	inactive	inactive	–	–	–	–
Cc1cc(-c2ccc(N=Nc3c(S(=O)(=O)O)cc4cc(S(=O)(=O)O)cc(N)c4c3O)c(C)c2)ccc1N=Nc1c(S(=O)(=O)O)cc2cc(S(=O)(=O)O)cc(N)c2c1O	–	inactive	inactive	–	inactive	inactive	–	inactive	inactive	inactive	inactive	inactive	–	inactive	–	–	inactive	inactive	inactive	inactive
O=c1n(CC2CO2)c(=O)n(CC2CO2)c(=O)n1CC1CO1 (configuration not stated)	–	–	inactive	–	–	–	–	inactive	–	–	–	inactive	–	–	–	–	–	inactive	inactive	inactive
